Values without a mark were called inactive. For part of these data: Entries with a potency or affinity are not part of this list. Activity calls are given as the source filed them. Unless noted, how the calls were made is not given here.
Experiments:
[1] = antimalarial activity against Dd2 strain (AID 2302;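 active means growth inhibition above 50% at the single 2 µM test dose, taken to imply half-maximal potency below 2 µM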;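 further: 0% = DMSO untreated growth and 100% = chloroquine plus artemisinin killed control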); conditions: P. falciparum Dd2 in RBCs, LDH growth readout, 72 h; at 2 µM; hits give high values
[2] = human hepatoma cell viability loss – ATP luminescence, cytotoxicity control for P. falciparum antimalarial project, primary screen (AID 2303;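 active means inhibition above 50%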;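 further: 0% = DMSO wells and 100% = digitonin-killed cells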); conditions: HepG2 viability, 24-48 h, at 10 µM, hits give high values
[3] = molecular target: L-lactate dehydrogenase (Plasmodium falciparum (isolate CDC / Honduras)) (UniProt Q27743); experiment: PfLDH activity inhibition – cell lysate, 3D7 strain, counter-screen for P. falciparum growth inhibition project (AID 2304);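 further: 0% = vehicle and 100% = reference inhibitor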; conditions: P. falciparum 3D7 crude extract, LDH APAD/NBT absorbance; at 2 µM; hits give high values
Sequence of L-lactate dehydrogenase (Plasmodium falciparum (isolate CDC / Honduras)) (Q27743 whole entry, looked up): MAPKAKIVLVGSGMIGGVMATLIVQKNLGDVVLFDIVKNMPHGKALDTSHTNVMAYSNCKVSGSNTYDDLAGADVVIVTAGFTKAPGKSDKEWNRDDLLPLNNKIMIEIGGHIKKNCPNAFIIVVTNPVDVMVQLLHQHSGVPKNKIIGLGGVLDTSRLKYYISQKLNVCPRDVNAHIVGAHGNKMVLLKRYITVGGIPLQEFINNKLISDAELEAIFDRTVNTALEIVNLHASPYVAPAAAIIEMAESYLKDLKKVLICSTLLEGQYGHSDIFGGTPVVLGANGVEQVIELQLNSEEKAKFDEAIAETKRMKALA

[4] = inhibition of 3D7 malaria parasite growth – strain 3D7 (AID 2306);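 further: 0% = DMSO wells and 100% = chloroquine plus artemisinin control wells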; conditions: P. falciparum 3D7 erythrocytic growth, LDH absorbance, 72 h; at 2 µM; hits give high values
[5] = molecular target: Calcium-dependent protein kinase 1 (Plasmodium falciparum (isolate 3D7)) (UniProt P62344); experiment: PfCDPK1 kinase inhibitors, biochemical, TCAMS library (AID 1159585; cut-off not given, nearly all actives have IC50 up to about 0.98 µM;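 further: inhibitors leave more ATP so luminescence rises with inhibition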); conditions: recombinant PfCDPK1, Kinase-Glo ATP depletion luminescence
Sequence of Calcium-dependent protein kinase 1 (Plasmodium falciparum (isolate 3D7)) (P62344 whole entry, looked up): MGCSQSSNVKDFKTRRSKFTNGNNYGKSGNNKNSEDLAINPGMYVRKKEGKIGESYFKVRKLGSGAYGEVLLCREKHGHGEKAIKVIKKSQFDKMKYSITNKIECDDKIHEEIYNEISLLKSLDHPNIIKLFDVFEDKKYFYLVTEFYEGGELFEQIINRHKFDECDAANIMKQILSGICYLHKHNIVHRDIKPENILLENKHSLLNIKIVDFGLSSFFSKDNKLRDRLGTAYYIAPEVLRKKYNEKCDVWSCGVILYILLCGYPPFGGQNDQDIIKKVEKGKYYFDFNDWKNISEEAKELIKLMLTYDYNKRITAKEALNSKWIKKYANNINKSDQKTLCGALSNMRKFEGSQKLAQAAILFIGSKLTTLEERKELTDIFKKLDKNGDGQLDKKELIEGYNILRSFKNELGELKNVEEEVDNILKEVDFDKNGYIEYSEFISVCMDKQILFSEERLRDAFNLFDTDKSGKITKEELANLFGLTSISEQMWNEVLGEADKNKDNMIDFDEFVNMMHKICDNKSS

[6] = molecular target: Plasmodium falciparum protein kinase 6 (PK6, PF3D7_1337100) (UniProt Q8IDW1); experiment: PfPK6 kinase inhibitors, biochemical, TCAMS library (AID 1159586); conditions: recombinant PfPK6, Kinase-Glo ATP depletion luminescence
Sequence of Plasmodium falciparum protein kinase 6 (PK6, PF3D7_1337100) (Q8IDW1 1-305): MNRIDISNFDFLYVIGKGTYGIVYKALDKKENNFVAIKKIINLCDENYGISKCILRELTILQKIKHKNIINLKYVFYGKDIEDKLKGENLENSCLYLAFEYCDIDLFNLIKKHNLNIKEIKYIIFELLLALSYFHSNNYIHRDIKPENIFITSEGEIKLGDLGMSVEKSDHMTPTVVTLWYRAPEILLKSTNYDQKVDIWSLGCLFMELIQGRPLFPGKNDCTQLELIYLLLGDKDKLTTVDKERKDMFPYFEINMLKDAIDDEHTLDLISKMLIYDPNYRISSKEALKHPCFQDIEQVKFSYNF

[7] = molecular target: Protein kinase 7 (PK7), Plasmodium falciparum 3D7 (PF3D7_0213400) (UniProt Q7YTF7); experiment: inhibition of Plasmodium PK7 catalytic activity – biochemical, TCAMS antimalarial set, Kinase-Glo luminescence (AID 1159587); conditions: recombinant PfPK7, Kinase-Glo ATP depletion luminescence
Sequence of Protein kinase 7 (PK7), Plasmodium falciparum 3D7 (PF3D7_0213400) (Q7YTF7 1-343): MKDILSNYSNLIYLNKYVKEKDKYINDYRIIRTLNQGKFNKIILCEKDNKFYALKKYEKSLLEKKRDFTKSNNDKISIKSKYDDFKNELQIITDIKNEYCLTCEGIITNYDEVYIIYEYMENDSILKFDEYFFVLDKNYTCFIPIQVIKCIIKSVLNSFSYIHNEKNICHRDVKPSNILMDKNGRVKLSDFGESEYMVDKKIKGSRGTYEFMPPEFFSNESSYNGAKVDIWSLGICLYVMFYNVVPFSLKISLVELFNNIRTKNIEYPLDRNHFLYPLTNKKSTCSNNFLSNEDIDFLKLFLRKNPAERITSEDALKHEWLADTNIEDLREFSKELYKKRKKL

[8] = molecular target: Calcium-dependent protein kinase 4 (Plasmodium falciparum (isolate 3D7)) (UniProt Q8IBS5); experiment: PfCDPK4 kinase inhibitors, biochemical, TCAMS library (AID 1159588; cut-off not given, nearly all actives have IC50 up to about 0.91 µM); conditions: recombinant PfCDPK4, Kinase-Glo ATP depletion luminescence
Sequence of Calcium-dependent protein kinase 4 (Plasmodium falciparum (isolate 3D7)) (Q8IBS5 whole entry, looked up): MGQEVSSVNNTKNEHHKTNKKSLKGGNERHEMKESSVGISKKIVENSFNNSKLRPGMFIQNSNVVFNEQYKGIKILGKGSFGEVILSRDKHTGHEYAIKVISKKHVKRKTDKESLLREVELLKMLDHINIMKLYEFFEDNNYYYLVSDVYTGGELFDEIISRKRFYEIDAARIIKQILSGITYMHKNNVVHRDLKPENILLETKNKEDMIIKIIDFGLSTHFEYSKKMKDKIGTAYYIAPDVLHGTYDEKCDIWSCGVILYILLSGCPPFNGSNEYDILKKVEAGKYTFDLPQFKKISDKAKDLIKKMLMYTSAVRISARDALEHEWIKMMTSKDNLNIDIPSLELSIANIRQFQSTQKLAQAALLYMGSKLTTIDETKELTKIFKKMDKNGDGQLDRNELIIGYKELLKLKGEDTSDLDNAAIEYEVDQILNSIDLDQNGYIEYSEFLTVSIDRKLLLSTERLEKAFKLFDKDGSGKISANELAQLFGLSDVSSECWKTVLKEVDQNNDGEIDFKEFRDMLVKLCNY

Structure (SMILES) | growth inhibition [1] | inhibition [2] | inhibition [3] | growth inhibition [4] | outcome [5] | outcome [6] | outcome [7] | outcome [8]
COc1ccccc1-c1sccc1C(=O)NC1(c2cc(Cl)cc(Cl)c2)CCCC1 | 95% (active) | -5% | -3% | 88% (active) | inactive | inactive | inactive | inactive
Fc1ccc2nc(-c3ccc(-c4ccc(CNCC5CCCO5)cc4)cc3)[nH]c2c1 (configuration not stated) | 100% (active) | 26% | -3% | 101% (active) | inactive | inactive | inactive | inactive
COc1cc2nc(N3CCC(CNC(=O)/C=C/c4cccc(C)c4)CC3)nc(N)c2cc1OC | 68% (active) | 16% | -8% | 101% (active) | inactive | inactive | inactive | inactive
CCC(CC)NCc1c(O)ccc2c(CNC(CC)CC)c(O)ccc12 | 94% (active) | 4% | 0% | 100% (active) | inactive | inactive | inactive | inactive
O=C(Nc1cccc([N+](=O)[O-])c1)N(Cc1ccc(Cl)c(Cl)c1)C1CCNCC1 | -2% | 17% | -2% | 99% (active) | inactive | inactive | inactive | inactive
COc1ccc(N(c2nc(-c3cc(Cl)ccc3Cl)cs2)C2CCNC2)cc1 (configuration not stated) | 9% | 21% | 3% | 95% (active) | inactive | inactive | inactive | inactive
CC1CCc2c(C(=O)N3CCc4ccccc4C3)csc2C1 (configuration not stated) | 75% (active) | 9% | -3% | 99% (active) | inactive | inactive | inactive | inactive
c1ccc(COc2ccc(COc3ccc(Cn4ccnc4)cc3)cc2)cc1 | 45% | 9% | 0% | 86% (active) | inactive | inactive | inactive | inactive
Cc1ccccc1CCNC(=O)c1cnc(N2CCN(c3ccncc3)CC2)c(Cl)c1 | 95% (active) | 36% | -2% | 100% (active) | inactive | inactive | inactive | inactive
Cn1cccc1CCNCc1ccc(-c2cccc(-c3nc4ccc(F)cc4[nH]3)c2)cc1 | 43% | -2% | 1% | 93% (active) | inactive | inactive | inactive | inactive
COc1cccc2c1CCN(CCN1CCC(NC(=O)c3ccc(-c4cccc(Cl)c4Cl)cc3)CC1)C2 | 38% | 47% | -1% | 100% (active) | inactive | inactive | inactive | inactive
Cc1ccccc1C1CCN(C2CCC(NC(=O)C3=Cc4ccccc4OC3)CC2)CC1 (configuration not stated) | 15% | 26% | -4% | 91% (active) | inactive | inactive | inactive | inactive
CN(C)CCNCc1cccc(-c2cccc(-c3nc4ccccc4[nH]3)c2)c1 | 63% (active) | 7% | -3% | 101% (active) | inactive | inactive | inactive | inactive
CO/C(=C\C=C\c1cc2cc(Cl)c(Cl)cc2[nH]1)C(=O)NC1CCN(CCNc2ccccc2)CC1 | 98% (active) | 60% (active) | 1% | 102% (active) | inactive | inactive | inactive | inactive
CN(CCN)Cc1ccc(-c2ccc(-c3nc4ccc(C(F)(F)F)cc4[nH]3)s2)cc1 | 98% (active) | 37% | 2% | 98% (active) | inactive | inactive | inactive | inactive
O=C(Nc1ccc(Cn2nc(Cl)c(N3CCNCC3)cc2=O)cc1)Nc1ccc(-c2ccccc2)cc1 | 49% | 99% (active) | -3% | 97% (active) | inactive | inactive | inactive | inactive
CCOc1ccc2c(NN=Cc3ccc(F)cc3)cc(C)nc2c1 | 99% (active) | 22% | -3% | 101% (active) | inactive | inactive | inactive | inactive
O=C(NCCCN1CCCC1=O)c1cnc(N2CCC(Oc3ccccc3)CC2)c(Cl)c1 | 93% (active) | 7% | -2% | 97% (active) | inactive | inactive | inactive | inactive
Cn1cc(C2CCN(CCCCNC(=O)c3sc(-c4ccc(C(F)(F)F)cc4)nc3CO)CC2)c2ccccc21 | 15% | 46% | -3% | 95% (active) | inactive | inactive | inactive | inactive
C=CCN1C(=O)CN(S(=O)(=O)c2ccc(-n3nc(C)cc3C)cc2)C1=S | -2% | 5% | 1% | 93% (active) | inactive | inactive | inactive | inactive

Structure (SMILES) | growth inhibition [1] | inhibition [2] | inhibition [3] | growth inhibition [4] | outcome [5] | outcome [6] | outcome [7] | outcome [8]
COc1cccc2cc(C(=O)N[C@@H](CC(C)C)C(=O)N[C@H](/C=N/NC(=O)OC(C)(C)C)Cc3ccccc3)oc12 | 88% (active) | 11% | 0% | 99% (active) | inactive | inactive | inactive | inactive
CC1CCCCN1CCCNC(=O)c1cccc(-c2cc3cc(Cl)c(Cl)cc3[nH]2)c1 (configuration not stated) | 7% | 22% | -2% | 94% (active) | inactive | inactive | inactive | inactive
CC1CCCN1Cc1ccc(-c2ccc3c(=O)cc(CCc4cccc(F)c4F)n(CC(=O)N(C)Cc4ccc(-c5ccc(C(F)(F)F)cc5)cc4)c3n2)cc1 (configuration not stated) | 91% (active) | 0% | 3% | 102% (active) | inactive | inactive | inactive | inactive
CC(C)(C)c1ccc(NC(=O)c2cccc(CN3CCCN(Cc4cccc(Cl)c4)CC3)c2)cc1 | 30% | 61% (active) | 3% | 85% (active) | inactive | inactive | inactive | inactive
O=C(C=Cc1ccc([N+](=O)[O-])cc1)N1CCC(CCN2CCC(c3c[nH]c4ccccc34)CC2)CC1 | 48% | 60% (active) | -2% | 100% (active) | inactive | inactive | inactive | inactive
Cc1c(C)n(C2CCCCC2)c2ncnc(OC3CCN(CC(=O)N4CCCC4)CC3)c12 | 59% (active) | 31% | -4% | 95% (active) | inactive | inactive | inactive | inactive
Cc1nc2ccccc2n1C1C[C@H]2CC[C@@H](C1)N2CCCC1(c2ccccc2)CCN(C(=O)OCc2ccccc2)CC1 (some centres not stated) | 29% | 46% | -4% | 90% (active) | inactive | inactive | inactive | inactive
CN(c1ccc(C(=O)N[C@@H](CCC(=O)O)C(=O)O)cc1)S(=O)(=O)c1ccc2nc(N)[nH]c(=O)c2c1 | 3% | 16% | 2% | 97% (active) | inactive | inactive | inactive | inactive
Cc1cccc(C)c1CNc1nc(N2CCOCC2)cc2c(C)c(C)[nH]c12 | 64% (active) | 51% (active) | -4% | 92% (active) | inactive | inactive | inactive | inactive
CC(O)C1CCCCN1C(=O)c1cccc(-c2ccc(-c3nc4ccc(F)cc4[nH]3)cc2)c1 (configuration not stated) | 99% (active) | 46% | -6% | 101% (active) | inactive | inactive | inactive | inactive
CC(C)(C)OC(=O)n1cc(C2CCN(CCCC34CCCc5cccc(c53)NC4=O)CC2)c2ccncc21 (configuration not stated) | -2% | 20% | -5% | 92% (active) | inactive | inactive | inactive | inactive
CC(C)CCN(Cc1cncn1Cc1ccccc1F)C(=O)c1cncc(-c2ccccc2)c1 | 3% | 1% | -5% | 96% (active) | inactive | inactive | inactive | inactive
Cc1[nH]c(C)c(-c2ccc(OCCSc3ccncc3)cc2)c(=O)c1Br | 95% (active) | -6% | -6% | 95% (active) | inactive | inactive | inactive | inactive
CC(C)(C)c1cc2cc(Nc3ccnc4cc(-c5nccs5)ccc34)ccc2[nH]1 | 97% (active) | 5% | -1% | 101% (active) | inactive | inactive | inactive | inactive
O=C(NCc1ccccc1)NC(CCCN1CCC(Oc2cccc(Cl)c2)CC1)c1ccc(Cl)c(Cl)c1 (configuration not stated) | 57% (active) | 15% | 4% | 81% (active) | inactive | inactive | inactive | inactive
C[C@@H]1CN(C(c2cccc(O)c2)c2cccc(C(=O)N(C)c3cccc(F)c3)c2)[C@@H](C)CN1C(c1cccc(O)c1)c1cccc(C(=O)N(C)c2cccc(F)c2)c1 (some centres not stated) | 85% (active) | 0% | 0% | 91% (active) | inactive | inactive | inactive | inactive
Cc1[nH]c(C)c(-c2ccc(OCc3ccccc3)cc2)c(=O)c1Br | 96% (active) | 19% | -2% | 97% (active) | inactive | inactive | inactive | inactive
COc1cccc(CC(=O)N2CCC(n3c(C)nc4ccc(F)cc43)CC2)c1 | 99% (active) | -8% | -3% | 100% (active) | inactive | inactive | inactive | inactive
COc1cc2c(cc1OCCN1CCC(N3CCCC3)CC1)N(C(=O)/C=C/c1ccccc1Cl)CC2 | 68% (active) | 38% | -7% | 100% (active) | inactive | inactive | inactive | inactive

From PubChem BioAssay
